HSF1 inh = HSF1 inhibition; NIH3T3-HGL HSE-luciferase, MG132-induced, luminescence 8 h; active compounds read low; activity change, negative = inhibition, % at 7.5 µM (by protocol); 300,000 compounds, 0.77% hits; AID 2098;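 active = more than half of replicate wells show activity change below -50%, luminescence cut by over half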;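 note: luciferase reports HSF-1 transcriptional activity via heat shock element; 0% = median of DMSO wells and -100% = zero luminescence signal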
HIF act = HIF pathway transcriptional activation; U2OS HRE-luciferase reporter, luminescence; normalized: DMSO 0%, desferrioxamine 100%; activation, % at 7.5 µM (by protocol); 300,000 compounds, 0.32% hits; AID 1910;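 active = mean activation of at least 10% of the iron chelator positive control signal, with at least half of replicates also reaching 10%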
ARNT-TACC3 inh = ARNT/TACC3 interaction disruption. Q9Y6A5. AlphaScreen His-ARNT PAS-B/GST-TACC3 binding, luminescence; TACC3 fragment carries E629A point mutation. inhibition, % at 9.99 µM. 390,000 compounds, 0.66% hits. AID 623870;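 active = mean inhibition of replicates at least 50% and at least half of replicates each reaching 50%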;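 note: 0% = complete ARNT plus TACC3 wells and 100% = ARNT alone without TACC3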
HSF-1 act = increases HSF-1 driven luciferase reporter signal; AID 504408; 300,000 compounds, 1.7% hits; activation, % at 9 µM; NIH3T3-HGL HSF-1 luciferase reporter, MG132, 8 h; 100% = twice DMSO control signal;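 active = mean replicate activation of at least 50% with a set share of replicates each reaching 50%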;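 note: 0% = median of the neutral control wells and 100% = twice that signal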
HSP90 refold inh = HSP90 refolding inhibition in rabbit reticulocyte lysate. luciferase refolding luminescence, 3 h. inhibition, % at 5.6 µM. 290,000 compounds, 0.91% hits;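 active = inhibition above the screen-wide mean plus 3 SD, computed separately per campaign, cut at about 16% in these data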;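 note: 0% = DMSO wells and 100% = 60 µM geldanamycin wells; inhibitors lower the luminescence because luciferase stays unfolded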
Active calls of the source: *; / = no result shown. Rows were chosen to be rich in hits. Some 3.1% of all compounds tested hit in one or more screens of this group.

SMILES	HSF1 inh	HIF act	ARNT-TACC3 inh	HSF-1 act	HSP90 refold inh
COc1cccc(NC(=O)N2CCCC2C(=O)NC(C)C)c1 (stereo not given)	-63*	-1	-7	-70	3
COc1ccc(S(=O)(=O)N2CCC(c3cc(-c4cccc5ccccc45)n[nH]3)CC2)cc1	13	11*	-3	18	3
CCN(CC)S(=O)(=O)c1cccc(C(=O)OC2CC(C)OC2=O)c1 (stereo not given)	-2	0	-8	1	16*
COc1ccc(-n2c(C)cc(C(=O)CCl)c2C)cc1	-5	16*	-3	5	4
O=C(NCc1ccccn1)Nc1ccc(F)c(Cl)c1	13	0	-2	7	-2
CCCNC(=O)c1cc(-c2ccco2)on1	3	16*	-3	25	7
CCCC(=O)Nc1ccc2c(c1)C(=O)N(C)[C@H]1CC[C@@H](CC(=O)NCCOC)O[C@@H]1CO2	/	/	-11	/	/
COn1c(-c2ccccc2)nc2ccc(Cl)cc21	32	3	-7	66*	-2
O=C(Cc1ccccn1)N[C@H]1CC[C@@H](CC(=O)N2CCCCC2)O[C@H]1CO	/	/	7	/	/
Cc1nc(-c2ccccn2)sc1C(=O)Nc1ccc(F)cc1F	40	3	-3	70*	1
Cc1ccc(S(=O)(=O)Nc2ccc3c(c2)C(=O)N([C@@H](C)CO)C[C@H](C)[C@H](CN(C)C(=O)Nc2cccc4ccccc24)OCCCC[C@H](C)O3)cc1	/	/	-8	/	/
O=C(c1cccnc1)N1CC[C@@H]2[C@H]1c1cc(-c3cccc(F)c3)ccc1N[C@@H]2CO	/	/	3	/	/
CCNC(=O)C[C@@H]1CC[C@@H]2[C@H](COc3ccc(NC(=O)c4cccs4)cc3C(=O)N2C)O1	/	/	-4	/	/
CC=Cc1ccc2n(c1=O)C[C@H]1[C@H](CO)[C@@H](C(=O)NCC3CC3)[C@@H]2N1Cc1ccccc1OC (mixture of isomers)	/	/	-1	/	/
COc1cccc(N2CCN(C(=O)c3ccc4nc(N5CCCCC5)sc4c3)CC2)c1	-23	3	/	-29	59*
Cc1ccc(-n2nnc(-c3cccnc3Cl)n2)cc1	44	1	-11	70*	10
CC(=O)N/N=C(/C)c1ccc(NC(=O)c2csc(C)c2C)cc1	43	1	0	71*	1
OCCNc1nc(Nc2ccccc2Oc2ccccc2)nc(N2CCCC2)n1	-3	0	23*	1	/
Cc1cc(-c2nc3ncccc3o2)ccc1NC(=S)NC(=O)C(C)C	38	0	-2	52*	2
CCOc1cc(/C=N/NC(=O)CNc2cccc(C)c2)ccc1OC(=O)c1ccccc1	-1	-2	-3	-5	0
O=c1[nH]c(COc2ccc(Br)cc2Cl)nc2ccccc12	50	3	-2	90*	-3
CCOC(=O)c1c2c(n(Cc3ccccc3)c1C)C(=O)C(=O)c1ccccc1-2	99*	/	0	99*	/
CCCc1cc(=O)n2[nH]c(-c3ccc(C)cc3)cc2n1	23	2	-2	44	1
CCc1[nH]nc2c1C(c1ccsc1)C(C#N)=C(N)O2 (stereo not given)	16	0	-7	53*	-2
COCC(=O)N1[C@H](C(=O)Nc2ccccc2)[C@@H](CO)[C@@H]2Cn3c(ccc(-c4ccccc4)c3=O)[C@@H]21	/	/	-15	/	/
O=C(CCN1CCCCC1)NCC[C@@H]1CC[C@@H](NC(=O)C2CCCC2)[C@H](CO)O1	/	/	-6	/	/
CCOc1ccc(NC(=O)CSc2ccc(-c3ccccn3)nn2)cc1	5	0	26*	5	0
O=C(CSc1ncccc1-c1nc2ccccc2[nH]1)NCc1ccco1	-8	0	18	-22	1
CCOc1cc(N2CCOCC2)c(OCC)cc1NC(=O)Cc1cccc2ccccc12	74	-25	-2	121*	-6
O=C(C[C@@H]1C[C@@H]2c3cc(NS(=O)(=O)c4ccccc4)ccc3O[C@@H]2[C@H](CO)O1)NCC(F)(F)F	/	/	-6	/	/

High-throughput results as filed in PubChem BioAssay.
